The panel holds about 79,000 compounds, 15% with a hit somewhere; the sample as a whole holds those more often. Unmarked numbers belong to inactive results. The source made the active and inactive calls. Rule as the data show it: active = growth inhibition above about 70%; inactive = the rest.
How the values were obtained:
[1] = NCI Yeast Anticancer Drug Screen. Data for the rad50 strain (AID 155);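 also: 0% = growth of vehicle-only cultures of the same strain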; conditions: S. cerevisiae rad50 strain growth inhibition; at 50.0 µM; hits give high values
Summary of the method: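 A DNA repair-deficient yeast mutant serves as the test organism; compound-induced growth inhibition is calculated against vehicle-treated cells.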

[2] = NCI Yeast Anticancer Drug Screen. Data for the mec2-1 strain (AID 157); conditions: S. cerevisiae mec2-1 strain, at 50.0 µM, hits give high values
Summary of the method: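 Strain: mec2-1 (DNA repair/cell cycle alteration). Compound exposure, then growth measured; inhibition expressed relative to vehicle.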

[3] = NCI Yeast Anticancer Drug Screen. Data for the cln2 rad14 strain (AID 165);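 also: 0% = growth equal to vehicle treated cultures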; conditions: S. cerevisiae cln2 rad14 strain, at 50.0 µM, hits give high values
Summary of the method: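 Compounds are applied to the cln2 rad14 yeast strain, and growth is then compared with that of vehicle-treated cultures to give inhibition.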

[4] = NCI Yeast Anticancer Drug Screen. Data for the bub3 strain (AID 167); conditions: S. cerevisiae bub3 mutant strain, at 50.0 µM, hits give high values
Summary of the method: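 Inhibition values come from growth of compound-treated mutant yeast normalised to vehicle-treated controls.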

[5] = NCI Yeast Anticancer Drug Screen. Data for the mlh1 rad18 strain (AID 175); conditions: S. cerevisiae mlh1 rad18 strain growth inhibition; at 50.0 µM; hits give high values
Summary of the method: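 Read-out is yeast growth inhibition, calculated against vehicle-only controls. The compound was applied to a strain engineered with DNA damage repair alterations.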

Row | SMILES | growth inhibition [1] [%] | growth inhibition [2] [%] | growth inhibition [3] [%] | growth inhibition [4] | growth inhibition [5] [%]
1 | CCN1C(=O)Nc2ccc(Cl)cc2C1(O)c1ccccc1 (stereo not given) | 6.25 | 12.6 | 10.8 | -12.8% | -6.35
2 | Cc1nc(N)[nH]c(=O)c1CCCN=Cc1ccccc1 | 8.5 | 56.5 | 18.5 | 92.2% (active) | 51.1
3 | NC(=O)C(CC(=O)O)NC(=O)c1ccccc1 (stereo not given) | 8.05 | 1.15 | -35 | -10.7% | 10.1
4 | Cc1ccc(Cl)cc1NC(=O)Nc1cccc(C(F)(F)F)c1 | 3.3 | 25.5 | -5.4 | 37.1% | 8.95
5 | CCCC1(C(=O)O)NC(=O)NC1=O (stereo not given) | -4.7 | -11.3 | -12.6 | -1.1% | -8.1
6 | Cc1ccc2ccccc2[n+]1CC(=O)c1ccc2c(c1)OCO2 | -3 | -23.2 | 3.85 | -10.7% | 10.7
7 | O=c1[nH]cnc2c1ncn2CCc1ccc([N+](=O)[O-])cc1[N+](=O)[O-] | 3 | -6.15 | -54.9 | -15.1% | -7.95
8 | N#CC(O)CCOCc1ccccc1 (stereo not given) | 9 | -10.1 | -18.9 | -5% | -14.2
9 | c1ccc2c(c1)c1ccccc1c1c3ccccc3c3ccccc3c21 | -10.9 | -14.6 | -18.6 | 0.65% | -20.1
10 | Cc1nn(-c2ccccc2)nc1C(=O)Nc1ccc2[nH]ncc2c1 | -39.2 | -48.1 | -15.8 | -22.9% | -24.6
11 | Nc1nnc(-c2ccc(Br)cc2)o1 | 3.05 | -16.9 | -5 | -25.9% | 5
12 | N=c1ccc2ccccc2n1O | 10.6 | -3.85 | -49.1 | 7.2% | -7.9
13 | CNC(=S)NNC1=NCCCCN1 | -41.2 | -20 | 3.9 | 2.1% | -16.1
14 | Cc1ccnc2[nH]c(-c3cccc(Cl)c3)cc(=O)c12 | -23.4 | -18.6 | -33 | -24.8% | -58.5
15 | Clc1ccccc1N=Cc1ccc(C=Nc2ccccc2Cl)cc1 | 26.9 | 23.8 | 3.3 | 38.5% | 25.9
16 | C=C1OC(c2ccccc2NC)=NC12CCCCC2 | -11.6 | -51.5 | -2.65 | -14.8% | -11.2
17 | CC(=O)OCC(=O)[C@@]1(O)CC[C@H]2[C@@H]3C[C@H](C)C4=CC(=O)C=C[C@]4(C)[C@@]3(Br)[C@@H](O)C[C@@]21C | 30.9 | 7.75 | 35.9 | 1.35% | -9.1
18 | N#Cc1cc([N+](=O)[O-])ccc1NC(=O)C(=O)Nn1c(=S)[nH]c2ccccc2c1=O | -2.25 | -2.6 | 14.6 | 10.3% | 5.9
19 | CCCCCCc1cc2cc(C(=O)Nc3nc(C45CC6CC(CC(C6)C4)C5)cs3)c(=O)oc2cc1O | -16.4 | -19.8 | 17.9 | -16.6% | -11.7
20 | Cc1cc(Cl)c(C)c(C)c1O | 22.6 | 5.45 | 16.6 | 1.25% | 21.4
